According to PubChem BioAssay (NCI):
About 83,000 compounds went through this panel and 20% of them were active in at least one assay; those are over-represented in the sample as a whole.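 Single-dose data. Exposure time 48 hours. Values below 10 considered active.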 Active and inactive are the calls of the source.

Key:
Experiment in all cases: NCI-60 one-dose screen, 48 h (100 = growth as untreated, 0 = no growth, -100 = all killed)
NCI-H226 lung = conditions: 10 µM unless noted
NCI-H322M lung = conditions: 10 µM unless noted
HOP-62 NSCLC = conditions: 10 µM unless noted
NCI-H460 lung = conditions: 10 µM unless noted
HOP-92 NSCLC = conditions: 10 µM unless noted
NCI-H522 lung = conditions: 10 µM unless noted
A549/ATCC NSCLC = conditions: 10 µM unless noted
786-0 renal = conditions: 10 µM unless noted
COLO 205 colon = conditions: 10 µM unless noted
DU-145 prostate = conditions: 10 µM unless noted
K-562 leukemia = conditions: 10 µM unless noted
MALME-3M melanoma = conditions: 10 µM unless noted
MDA-MB-231 breast = conditions: 10 µM unless noted
RXF 393 renal = conditions: 10 µM unless noted
SF-268 CNS = conditions: 10 µM unless noted
SF-295 CNS = conditions: 10 µM unless noted
SF-539 CNS = conditions: 10 µM unless noted
UACC-257 melanoma = conditions: 10 µM
NCI-H23 lung = conditions: 10 µM unless noted
M14 melanoma = conditions: 10 µM unless noted

Measured: growth

COc1ccc(S(=O)(=O)NCCCNc2nccc(-n3cnc4ccccc43)n2)cc1
inactive: NCI-H226 lung 73.2% | NCI-H322M lung 104% | HOP-62 NSCLC 94.9% | NCI-H460 lung 97.3% | HOP-92 NSCLC 75.8% | NCI-H522 lung 81.1% | A549/ATCC NSCLC 106% | 786-0 renal 95.9% | COLO 205 colon 108% | DU-145 prostate 100% | K-562 leukemia 78.8% | MALME-3M melanoma 107% | MDA-MB-231 breast 84.1% | RXF 393 renal 80.6% | SF-268 CNS 91.6% | SF-295 CNS 90.5% | SF-539 CNS 83.9% | UACC-257 melanoma 100%

CC[C@]12C=CCN3CC[C@]4(C(=C(C(=O)OC)C1)Nc1cc5c(cc14)[C@@H]1[C@H](O5)[C@@H](O)[C@@]4(CC)CC(C(=O)OC)=C5Nc6cc(OC)ccc6[C@@]56CCN1[C@@H]46)[C@@H]32
active: NCI-H23 lung -44.5% | NCI-H226 lung -1.39% | NCI-H460 lung 5.78% | NCI-H522 lung -11.8% | 786-0 renal -9.86% | COLO 205 colon -29.2% | K-562 leukemia 9.45% | RXF 393 renal -39.2% | SF-539 CNS -4.82% | M14 melanoma 9.29%
inactive: NCI-H322M lung 15% | HOP-92 NSCLC 37.1% | A549/ATCC NSCLC 20% | DU-145 prostate 22.6% | MALME-3M melanoma 25% | MDA-MB-231 breast 20.4% | SF-268 CNS 14.9% | SF-295 CNS 15.4% | UACC-257 melanoma 29.5%

COc1ccc2oc3c4[nH]c5ccccc5c4c4c(c3c2c1)C(=O)N(O)C4=O
inactive: NCI-H23 lung 91.8% | NCI-H226 lung 93.8% | NCI-H322M lung 108% | NCI-H460 lung 99.5% | HOP-92 NSCLC 81% | NCI-H522 lung 99.3% | A549/ATCC NSCLC 108% | 786-0 renal 101% | COLO 205 colon 111% | DU-145 prostate 101% | K-562 leukemia 98.3% | MALME-3M melanoma 105% | MDA-MB-231 breast 95.7% | SF-268 CNS 100% | SF-295 CNS 106% | SF-539 CNS 98% | UACC-257 melanoma 106% | M14 melanoma 102%

CNC(=O)c1cc(Oc2ccc3nc(NC(=O)c4cccc(C(F)(F)F)c4)sc3c2)ccn1
inactive: NCI-H226 lung 104% | NCI-H322M lung 103% | NCI-H460 lung 103% | HOP-92 NSCLC 110% | NCI-H522 lung 98.9% | A549/ATCC NSCLC 101% | 786-0 renal 97.2% | COLO 205 colon 112% | DU-145 prostate 101% | MALME-3M melanoma 97.2% | MDA-MB-231 breast 104% | RXF 393 renal 106% | SF-268 CNS 98% | SF-295 CNS 92.6% | SF-539 CNS 99.4% | UACC-257 melanoma 104% | M14 melanoma 96.6%

CCc1ccc(NC(=O)N[C@@H](Cc2cccc(C)c2)C(=O)N[C@@H]2C(=O)N3CCC[C@H]3C(=O)N3CCCC[C@H]3C(=O)N[C@@H](CO)C(=O)N3C[C@H](C)C[C@H]3C(=O)O[C@H]2C)c(F)c1
active: NCI-H226 lung -4.68% | HOP-92 NSCLC -0.374% | COLO 205 colon -36% | RXF 393 renal -9.15%
inactive: NCI-H322M lung 49.9% | NCI-H460 lung 12.5% | NCI-H522 lung 21% | A549/ATCC NSCLC 27.9% | 786-0 renal 40.8% | DU-145 prostate 25.3% | K-562 leukemia 27% | MALME-3M melanoma 37.3% | MDA-MB-231 breast 33.9% | SF-268 CNS 30.1% | SF-295 CNS 12.8% | SF-539 CNS 37.5% | UACC-257 melanoma 15% | M14 melanoma 23.7%

COc1ccc(-c2nnc(SCc3ccc(O)c4ncccc34)o2)cc1
active: HOP-92 NSCLC -2.2%
inactive: NCI-H226 lung 63.7% | NCI-H322M lung 49.3% | HOP-62 NSCLC 32.2% | NCI-H460 lung 14.9% | NCI-H522 lung 27.2% | A549/ATCC NSCLC 41.2% | 786-0 renal 38.2% | COLO 205 colon 102% | DU-145 prostate 32.7% | K-562 leukemia 16.3% | MALME-3M melanoma 50% | MDA-MB-231 breast 52.1% | RXF 393 renal 60.2% | SF-268 CNS 30.9% | SF-295 CNS 15.6% | SF-539 CNS 27.2% | UACC-257 melanoma 28.3% | M14 melanoma 31.4%

C#C[C@]1(O)CC[C@H]2[C@@H]3CC=C4c5sc(Nc6cccc(Cl)n6)nc5CC[C@]4(C)[C@H]3CC[C@@]21C
active: HOP-62 NSCLC -8.39% | NCI-H460 lung -2.3% | HOP-92 NSCLC -5.56% | NCI-H522 lung -17.7% | 786-0 renal -54.8% | K-562 leukemia 3.91% | MALME-3M melanoma -20.2% | MDA-MB-231 breast 9.05% | RXF 393 renal -57.4% | SF-268 CNS -16.5% | SF-295 CNS -70.2% | SF-539 CNS -60.2% | UACC-257 melanoma -64.3% | M14 melanoma -22.8%
inactive: NCI-H226 lung 19.8% | NCI-H322M lung 44.5% | A549/ATCC NSCLC 18.5% | COLO 205 colon 34.5% | DU-145 prostate 24.5%

O=C(N/N=C\c1ccc(Cl)cc1)c1ccc2nc(-c3ccc(Br)cc3)[nH]c2c1
inactive: NCI-H322M lung 41.3% | NCI-H522 lung 10.5% | MDA-MB-231 breast 18.2% | SF-268 CNS 11.9%
active: NCI-H226 lung 9.5% | HOP-62 NSCLC -42.5% | NCI-H460 lung -76.4% | HOP-92 NSCLC -3.66% | A549/ATCC NSCLC -51.7% | 786-0 renal -73.7% | COLO 205 colon -33.4% | DU-145 prostate -1.02% | K-562 leukemia 2.78% | MALME-3M melanoma -59% | RXF 393 renal -46.6% | SF-295 CNS -37.8% | SF-539 CNS -5.56% | UACC-257 melanoma 3.89% | M14 melanoma -45.6%

C#C[C@]1(O)CC[C@H]2[C@@H]3CC=C4c5sc(Nc6cccc(C)n6)nc5CC[C@]4(C)[C@H]3CC[C@@]21C
inactive: NCI-H226 lung 45% | NCI-H322M lung 61.3% | HOP-62 NSCLC 16.5% | NCI-H522 lung 44.7% | A549/ATCC NSCLC 30.7% | COLO 205 colon 68.3% | DU-145 prostate 43.6% | MDA-MB-231 breast 31.9%
active: NCI-H460 lung 4.46% | HOP-92 NSCLC 1.75% | 786-0 renal -70.7% | K-562 leukemia -10.9% | MALME-3M melanoma 5.14% | RXF 393 renal -60.4% | SF-268 CNS -7.63% | SF-295 CNS -70.4% | SF-539 CNS -48.8% | UACC-257 melanoma -34.9% | M14 melanoma -29.8%

O=C1c2c(c3c4cccnc4[nH]c3c3ccc4ccccc4c23)C(=O)N1CCN1CCOCC1
inactive: NCI-H226 lung 71.5% | NCI-H322M lung 84.5% | HOP-62 NSCLC 47.6% | NCI-H460 lung 10.6% | HOP-92 NSCLC 80.7% | NCI-H522 lung 60.5% | A549/ATCC NSCLC 55.4% | 786-0 renal 77.9% | COLO 205 colon 66.8% | DU-145 prostate 59.9% | K-562 leukemia 37.2% | MALME-3M melanoma 64.4% | MDA-MB-231 breast 86.8% | RXF 393 renal 92.8% | SF-268 CNS 58.7% | SF-295 CNS 51.4% | SF-539 CNS 55.6% | UACC-257 melanoma 84.1% | M14 melanoma 47.4%

CCCCCCCCNC(=O)c1ccc(Cn2c(CCCC)nc3c(N)nc4ccccc4c32)cc1
active: NCI-H460 lung 3.61% | NCI-H522 lung -50.4% | 786-0 renal -78.3% | COLO 205 colon -8.18% | K-562 leukemia -59.9% | MALME-3M melanoma -82.9% | MDA-MB-231 breast -71.6% | SF-295 CNS -80.8% | SF-539 CNS -87.1% | UACC-257 melanoma -70.3% | M14 melanoma -80.4%
inactive: NCI-H226 lung 87.7% | NCI-H322M lung 85.3% | HOP-62 NSCLC 75.5% | HOP-92 NSCLC 26.2% | A549/ATCC NSCLC 57.7% | DU-145 prostate 27.7% | RXF 393 renal 23.3% | SF-268 CNS 53.7%

COc1ccc(-c2cc(-c3ccc(Cl)cc3)nc3nc(N)nn23)cc1
inactive: NCI-H226 lung 99.6% | NCI-H322M lung 102% | HOP-62 NSCLC 107% | NCI-H460 lung 107% | HOP-92 NSCLC 102% | NCI-H522 lung 93.9% | A549/ATCC NSCLC 93.8% | 786-0 renal 87.7% | COLO 205 colon 105% | DU-145 prostate 101% | K-562 leukemia 116% | MALME-3M melanoma 118% | MDA-MB-231 breast 104% | RXF 393 renal 91.8% | SF-268 CNS 89.9% | SF-295 CNS 97.3% | SF-539 CNS 95.5% | UACC-257 melanoma 109% | M14 melanoma 117%

c1ccc(-c2c(-c3ccccc3)[n+](Cc3ccc4ccccc4c3)c(-c3ccccc3)n2Cc2ccc3ccccc3c2)cc1
active: NCI-H226 lung -66.8% | NCI-H322M lung -97% | HOP-62 NSCLC -66.9% | NCI-H460 lung -75.6% | HOP-92 NSCLC -89.8% | NCI-H522 lung -76.2% | A549/ATCC NSCLC -74.3% | 786-0 renal -76.9% | COLO 205 colon -57.8% | DU-145 prostate -92.6% | K-562 leukemia -30.9% | MALME-3M melanoma -82.5% | MDA-MB-231 breast -85.6% | RXF 393 renal -91.9% | SF-268 CNS -73.5% | SF-295 CNS -91.3% | SF-539 CNS -90% | UACC-257 melanoma -56.6% | M14 melanoma -72%

COc1cc2oc(-c3cccc(NC(=O)c4cc(NC(=O)[C@H](C)NC(=O)OC(C)(C)C)ccc4C)c3)cc(=O)c2c(OC)c1OC
inactive: NCI-H226 lung 80.6% | NCI-H322M lung 86.2% | HOP-62 NSCLC 84.5% | NCI-H460 lung 61.5% | NCI-H522 lung 72.2% | A549/ATCC NSCLC 80.5% | 786-0 renal 77.5% | COLO 205 colon 67.7% | DU-145 prostate 62.2% | K-562 leukemia 47.4% | MALME-3M melanoma 92.5% | MDA-MB-231 breast 65.1% | RXF 393 renal 67.7% | SF-268 CNS 79.4% | SF-295 CNS 65.5% | SF-539 CNS 79.4% | UACC-257 melanoma 118% | M14 melanoma 97.9%
active: HOP-92 NSCLC -0.546%
